Here are results for 101 compounds from ChEMBL document CHEMBL4513216, “Probing the Open Global Health Chemical Diversity Library for Multistage-Active Starting Points for Next-Generation Antimalarials” (ACS Infect Dis, 2020).

About 2,100 (3.2%) of roughly 65,000 compounds showed an effect of 50% or more. The median lay at about -52%. The sample as a whole holds a higher share of strong results than the screen did.

The assay deals with Plasmodium falciparum. Nature of the assay: Screen against P. falciparum Asexual Blood Stage (ABS), at 5uM. It counts as functional, Dd2. The following applies: tested at 5 uM.
Consider `Cc1cc(-c2ccc(C(C)N3CCCCC3)cc2)cnc1N` (stereo unspecified), for which the INHIBITION is 91%. Take `CN(C)C(=O)[C@H]1C[C@@H]2CCN(Cc3ccncc3)C[C@H]2O1`: the INHIBITION is reported as -59.7%. For the compound `CCCN1CCN(C(=O)Cc2cccnc2)[C@H]2CS(=O)(=O)C[C@H]21`, the INHIBITION is given as -103%. As to `COCCN(C)C[C@@H]1CCC[C@@H]2CN(Cc3ccc(OC)nc3)C[C@@H]21`, the INHIBITION was 79.6%.

With `COCCN1CC[C@]2(CN(Cc3cccnc3)C[C@H]2C)C1=O`, the INHIBITION is listed as 25.1%. On to `c1ccc(CN2CC[C@H]3[C@H]2CCN3c2ncccn2)nc1`, for which the INHIBITION is given as -84.3%. Consider `FC(F)(F)c1nc(C2CCNCC2)no1`, for which the INHIBITION amounted to -40.3%. Consider `CC(C1CCN(Cc2c(Cl)ccc(O)c2Cl)CC1)N1CCN(C)CC1` (stereo unspecified), for which the INHIBITION is 87.2%. Consider `c1cnc(N2CCC3(COCCN(CC4CCOCC4)C3)C2)nc1` (stereo unspecified), for which the INHIBITION is listed as -26.6%. As for `Cc1ccc(C(O)CN2CCN(Cc3nccn3C)CC2)cc1C` (stereo unspecified), the INHIBITION is on record as 80.4%. As for `Cc1nnc(N2CCCC3(CN(Cc4ccncc4)CCO3)C2)o1` (stereo unspecified), the figure is -78.8%.

`CC(C)NC(=O)[C@H]1C[C@@H]2[C@@H](C1)OCCN2Cc1ccccn1`: the INHIBITION is -84.2%. Turning to `Cn1ccnc1CN1CCN2C[C@H](OCc3cccnc3)C[C@H]2C1`, the INHIBITION is on record as -52.6%.

`CO[C@@H]1CCN(Cc2ccccn2)[C@@H]2CN(Cc3ccco3)C[C@@H]21`: the INHIBITION was 81.6%. As to `COc1cccc(C2=CCN(CCN3CCCC3=O)CC2)c1`, the INHIBITION is 12.8%.

As to `CCCS(=O)(=O)CC(=O)N1CCCC1c1noc(C2CC2)n1` (stereo unspecified), the INHIBITION is -40.7%.

Consider `Cc1ccc(NCCCNC(=O)C2CCCN(Cc3ccco3)C2)nc1` (stereo unspecified), for which the INHIBITION is 70.6%.

Consider `CCCN1CCN(C(=O)Cc2nc(-c3ccco3)oc2C)CC1`, for which the INHIBITION is recorded as -36.9%. Take `Cc1c(CC(=O)N2CCN(CC(F)(F)F)CC2)nnn1-c1ccccc1`: the INHIBITION is on record as -74%.

For `CN(C)C(=O)CN1CC=C(c2cnn(Cc3ccccc3)c2)CC1`, the INHIBITION is recorded as -52.4%. In the case of `Cc1ccc([C@]2(O)CC[C@H]3CN(Cc4cccnc4)C[C@H]32)nc1`, the INHIBITION is listed as -61.7%.

Take `CN(C)Cc1cncc2c1CCN(Cc1ccoc1)C2`: the INHIBITION is recorded as -67.1%. As for `CCN1C[C@@H]2[C@@H](OC)CCN(S(=O)(=O)c3cccnc3)[C@@H]2C1`, the INHIBITION is -17.9%. In the case of `CCCNC1(c2ccc(Cl)cc2)CCOCC1`, the INHIBITION is reported as 67.7%.

On to `c1cc(COC[C@]23COC[C@H]2CN(Cc2ccncc2)C3)ccn1`, for which the INHIBITION was -118%. Take `Cc1nc(C2CCNCC2)cc(N(C)Cc2cc3cc(F)ccc3[nH]2)n1`: the INHIBITION is 75.9%. Consider `CNCC[C@H]1CC(C)(C)Oc2ccc(OC)cc21`, for which the INHIBITION is recorded as 73.8%. As for `O=C(c1ccco1)N1CC2(CCNCC2)c2cc(Cl)ccc21`, the figure is 76.1%. For the compound `CC(C)c1ncc2c(n1)CN(CCCc1nc3ccccc3o1)CC2`, the INHIBITION is reported as 70.3%. As for `CC(C)N1CCC2(CCN(C(=O)c3cccnc3)CC2)C1`, the figure is 5.83%. With `CC(C)N1[C@H](CN(C)C)C[C@@H]2CN(c3ncc(F)cn3)CC[C@@H]21`, the INHIBITION is 25.4%.

With `OCCN1CCN(Cc2cc3c(cc2Br)OCCO3)CC1`, the INHIBITION was 1.48%. As for `Cc1ccc(N2C[C@@H]3OCCN(Cc4c(C)noc4C)[C@@H]3C2)nn1`, the INHIBITION is given as 6.3%. On to `Cc1noc(C)c1CN1C(=O)[C@@H]2CC[C@H]1CN(Cc1cscn1)C2`, for which the INHIBITION is -41.1%. With `CN(C)c1nc2c(c(N(C)Cc3n[nH]c4c3CCCC4)n1)CCNCC2`, the INHIBITION is listed as 84.4%.

In the case of `COCCN1CCN(c2cccc(C)n2)Cc2ccc(C)nc21`, the INHIBITION is -14.7%. Regarding `CCN(CCc1ccccc1)Cn1nc(C)c2c(C)onc2c1=O`, the INHIBITION is recorded as -13.3%. For `N#Cc1cccc(CN2CCO[C@@H]3CNC[C@@H]32)c1`, the INHIBITION is -52.7%. In the case of `CC(c1cccc(O)c1)N(C)S(=O)(=O)c1cccnc1` (stereo unspecified), the INHIBITION is reported as 71.4%. Turning to `CC(C)(C)c1cn(C[C@H]2CC3CCN2C[C@@H]3C(=O)N2CCOCC2)nn1` (stereo partly specified), the INHIBITION is recorded as -111%. In the case of `CC(=O)Nc1ccc(-c2ccccc2CCN)cc1`, the INHIBITION is reported as -115%. With `Cc1ccc(N2CCO[C@H]3CN(Cc4ccncc4)C[C@H]32)nn1`, the INHIBITION was -111%. With `c1ccc(OC[C@]23COC[C@H]2CN(C2CCOCC2)C3)nc1`, the INHIBITION is on record as 2.04%. With `NC1CCN(C2CCN(c3ccc(-c4ccco4)cc3)CC2)CC1` the figure was 80.3%. Turning to `Cc1nc(CC(=O)N2CCCC[C@H](N(C)C)C2)cs1`, the INHIBITION was -56.95%. As to `CCn1cc(C2=CCN(CCCOc3ccccc3)CC2)cn1`, the INHIBITION was 82%.

Consider `CC(Cn1cccn1)NCc1csc2c1CCCC2` (stereo unspecified), for which the INHIBITION is reported as 39.2%.

On to `Cc1ccc(N2C[C@@H]3CN(Cc4ccoc4)CCO[C@@H]3C2)nn1`, for which the INHIBITION worked out at -14.1%. Turning to `NC(=O)c1cccc2nc([C@H]3CCN(Cc4ccccn4)C3)[nH]c12`, the INHIBITION turned out to be 95.1%. Regarding `Clc1ccccc1C1(c2ccnc(C3CCCC3)n2)CCNCC1`, the INHIBITION is on record as 83%.

Take `Cc1noc(C)c1CN1C[C@@H]2C[C@H](C(=O)NCC3CC3)N(C)[C@@H]2C1`: the INHIBITION is given as -8.05%. `Cc1ccccc1CNCc1cc(Cl)ccc1O`: the INHIBITION is 75.4%.

Take `COC[C@H]1CC[C@@H]2[C@@H](CCN2Cc2ccccn2)O1`: the INHIBITION is listed as -7.67%. With `c1ccc2c(c1)CCC21CN(CCc2ccncc2)CCO1` (stereo unspecified), the INHIBITION was -30.5%. Take `Cc1cccc(CN2CCCC[C@H]3CN(c4ncccn4)C[C@H]32)c1`: the INHIBITION was -35.2%. As for `Cc1noc(C)c1CN1C[C@@H]2CCCO[C@@H]2[C@H](NS(C)(=O)=O)C1`, the figure is -59.8%; as for `COCCN1C[C@@H]2CC[C@H]1CN(Cc1ccc3ccccc3n1)C2`, 21.2%.

For the compound `CCn1ccnc1CN1CCCN(C(=O)Cc2ccc(C)cc2)CC1`, the INHIBITION is given as -118%. Consider `C[C@H]1C[C@H]2CN(Cc3ccccn3)CC[C@@H]2O1`, for which the INHIBITION is -8.95%.

As to `CO[C@@H]1CN(Cc2scnc2C)[C@@H]2CCCO[C@@H]21`, the INHIBITION is reported as -39.6%.

For the compound `O=C1N(CCCc2ccccc2)CCCC1(O)CNCC1CCCCC1` (stereo unspecified), the INHIBITION is recorded as 72.4%. In the case of `CC1CN(C)CCN1C(=O)COc1cccc(Oc2ccccn2)c1` (stereo unspecified), the INHIBITION is recorded as -65.8%.

On to `CN(C)CCN1CCN(Cc2ccco2)Cc2cccnc21`, for which the INHIBITION was 11.9%.

For `Cc1nc(CN2CCCC(CCc3ccc(F)c(F)c3)C2)c[nH]1` (stereo unspecified), the INHIBITION is reported as 81.9%. With `O=C(COc1ccccc1)N1C[C@@H](O)[C@H](N2CCCC2)C1`, the INHIBITION is recorded as -15.5%. Take `CC(C)(CNc1ccc(C#N)c(C(F)(F)F)c1)C(N)=O`: the INHIBITION is -66.3%. As for `CCOc1ccc(-c2cc(CCN)ccc2OC)cc1`, the figure is -58%; as for `OC[C@@H]1CN2CCN(c3ccccn3)C[C@@H]2[C@H]1c1ccccc1`, -7.96%; as for `Cn1nc(-c2ccccc2)cc1[C@H]1CN2CC[C@H]1C[C@@H]2CNS(C)(=O)=O`, 15%. Regarding `CNC(=O)[C@H]1C[C@@H]2CN(C(=O)c3ccc(C)nc3)C[C@@H]2N1C`, the INHIBITION is reported as -35.1%. Regarding `Cc1cc(CN2CCC(CNS(=O)(=O)c3ccc(C)s3)CC2)c(C)o1`, the INHIBITION is given as 87.7%. With `Cc1ccc(C(=O)N2C[C@@H]3OCCN(C)[C@@H]3C2)cn1` the figure was -12.2%; with `Cc1noc([C@@H]2C[C@H]3CN(Cc4cc(C)on4)C[C@H]3O2)n1`, -92.2%.

For `Cc1cc(CN2CC[C@H]3[C@H]2CCN3C)oc1C`, the INHIBITION is given as 43%.

`c1csc(CN2C[C@@H]3COC[C@]3(COCc3ccncc3)C2)c1`: the INHIBITION stood at -42.6%. `CCc1noc(CC)c1CC(=O)N1CCN(C(C#N)C(C)C)CC1` (stereo unspecified): the INHIBITION is recorded as -154%.

As for `Cc1n[nH]c(C)c1CC(=O)N1CCN(C)C2(CCNC(=O)CC2)C1` (stereo unspecified), the INHIBITION is -115%. Consider `COc1ccc(F)cc1C(=O)C1CCCN(Cc2cnc(C)s2)C1` (stereo unspecified), for which the INHIBITION was found to be -29%.

As to `CNC(=O)CN1C(=O)CCC12CCCN(Cc1ccccn1)C2` (stereo unspecified), the INHIBITION stood at -14.2%. Consider `COC[C@H]1CCC[C@]12CN(Cc1cccc(C)n1)CCO2`, for which the INHIBITION was -25.5%. With `O=C(CCc1ccccc1)N1C[C@H]2CCN[C@H]2C1`, the INHIBITION came out at -6.16%.

With `CN(C)C(=O)CN1C[C@H]2CC[C@@H](C1)N(Cc1c(Cl)cncc1Cl)C2`, the INHIBITION amounted to -33.6%. Consider `Cn1ccnc1CNC1CCCOc2c1ccc1ccccc21` (stereo unspecified), for which the INHIBITION stood at 77.2%. For the compound `CN(C)c1ncc2c(c1C(=O)O)CCN(Cc1ccco1)C2`, the INHIBITION is -111%. As for `CC(c1ccccc1F)N1CCN(C(=O)Cc2ccncc2)CC1` (stereo unspecified), the INHIBITION was -41.8%.

Take `COc1ccc(CNC(C)c2ccc(Cl)cc2)c(OC)c1OC` (stereo unspecified): the INHIBITION was 80.9%. As for `CC(C)(C)n1cc(C2=CCN(CCc3ccccn3)CC2)cn1`, the INHIBITION is 45.2%. Turning to `CSc1cccc(CN(C)C(=O)c2cccc(C3CCCNC3)c2)c1` (stereo unspecified), the INHIBITION turned out to be 77.5%. As for `COCCCNc1c(C#N)c2c(c3nncn13)CN(C)CC2`, the INHIBITION is -104%.

Consider `CSc1ccc(CNC2CCN(CCc3ccncc3)CC2)cc1`, for which the INHIBITION is on record as 93%. As for `Cc1cc(Cc2ccccc2)cc(C2CCCNC2)n1` (stereo unspecified), the figure is 76.1%; as for `Cc1cccc(CN2CCCC(O)(CNCc3ncccc3C)C2=O)c1` (stereo unspecified), 82.1%; as for `Cc1ccsc1CN(CCCN(C)C)Cc1ccccn1`, 77.9%. Regarding `NCC1(c2cccc(F)c2)CCOCC1`, the INHIBITION was 2.49%. As for `O=C(Cc1csc(-c2ncccn2)n1)N1CCN2CCCCC2C1` (stereo unspecified), the figure is -23.4%. In the case of `C[C@@H]1CN(C2CCOC2)C[C@]12CCN(Cc1cccnc1)C2=O` (stereo partly specified), the INHIBITION is -45.9%. As for `Cc1cc(CN2C[C@@H]3COC[C@H](C(=O)N4CCCCO4)[C@@H]3C2)no1`, the figure is -158%; as for `Cc1nc(O)cc(CNC(=O)CC[C@@H]2CCCN3CCCC[C@H]23)n1`, -4.68%. Consider `Cn1ncc2c1NC(=O)CSC2c1ccccc1Cl` (stereo unspecified), for which the INHIBITION was -82.5%. Regarding `Cc1cn2c(n1)C(CNCc1ccc(C)s1)CCC2` (stereo unspecified), the INHIBITION is recorded as 91.1%.

Turning to `CCc1ccc(CN2CCN(C)c3ncccc3C2)o1`, the INHIBITION is reported as -114%.
